The structures appear in SMILES notation. Several values for one entry are separate records, joined by “and”; a condition that tells them apart may be missing. Equal values may be shown once. Out of some 320,000 compounds screened, about 2,100 (0.66%) were called active. About 53% were inconclusive and are not listed. The call rests on the fitted dose curve; in most records, active means well fitted inhibition curve with a large enough effect in the signal ratio, with a control signal flat (not every such curve was filed as active); inconclusive means small, poorly fitted or top-dose-only effect, or effect the other way, or a change in a side signal; inactive means flat fitted curve, though single readings scatter; the % refers to the signal ratio. The full list was thinned out, with actives kept by preference.
Potency means the concentration at half of the fitted maximal effect.

This assay can be described thus: qHTS Assay for Lipid Storage Modulators in Drosophila S3 Cells.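 On cell number change: cells counted by Cell Tracker Red CMTPX staining in the red channel.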 On lipid storage change, negative = inhibition: on the % scale 0 is the no-effect control and ±100 the full control effect. As to conditions: BODIPY lipid droplet fluorescence, 18-24 h, cells fed with added oleic acid; cell number change: measured here: cell count max response; series mostly up to 46.1 µM; lipid storage change, negative = inhibition: at the top concentration. An outline of the steps: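 Drosophila S3 cells loaded with oleic acid (400 uM, as added) and compounds at several concentrations; lipid droplets imaged by 488-nm laser-scanning cytometry, 500–530 nm intensity and object ratio to cell channel. Percent activity normalized to 20 uM Triacsin C.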
As to `CC(C)(CNC(=O)c1cc([N+](=O)[O-])ccc1N1CCC(Cc2ccccc2)CC1)N1CCOCC1`, the Potency is 20.6 µM (active) and the cell number change is 7.52%.

As to `Cc1cccc(C)c1NS(=O)(=O)c1ccc(-c2ccc(=O)[nH]n2)o1`, the Potency was 16.4 µM (active) and the cell number change was -21.6%.

Turning to `COc1ccc(N2CCN(C(=O)CSc3nc4ccccc4c(=O)[nH]3)CC2)cc1`, the result was inactive and the cell number change stood at -2.61%.

In the case of `COc1ccc(CC(=O)Nc2cccc3c2CCCC3)cc1`, the outcome was inactive and the cell number change was found to be -12.6%.

On to `CCCCC(O)(CCCC)C(=O)NN(C(=O)OC)c1ccccc1`, for which the “lipid storage change, negative = inhibition” value was 8.53% (inactive) and the cell number change was 0.36%.

For `Nc1cc(C(=O)O)c(Oc2ccc(Cl)cc2Cl)cc1C(=O)O`, the “lipid storage change, negative = inhibition” value is -11.9% (inactive) and the cell number change was -11.5%.

Turning to `Cc1ccc(-n2nc3c(c2NC(=O)CC(C)C)CS(=O)C3)cc1` (stereo not drawn), the “lipid storage change, negative = inhibition” value was 12.5% (inactive) and the cell number change is -3.89%.

`Cc1cccc(NC(=O)c2ccc([N+](=O)[O-])o2)c1C`: the “lipid storage change, negative = inhibition” value was -1.69% (inactive) and the cell number change is 8.85%.

Regarding `O=C(CNc1cccc2ccccc12)N/N=C/c1ccc([N+](=O)[O-])cc1`, the “lipid storage change, negative = inhibition” value is -3.45% (inactive) and the cell number change was determined as -4.75%.

Consider `CCOC(=O)C1CCCCN1Cc1ccc(F)c(Br)c1` (stereo not drawn), for which the “lipid storage change, negative = inhibition” value is 2.46% (inactive) and the cell number change turned out to be -23.6%.

Turning to `COc1ccc(N2CCN(C(=O)c3ccc4c(=O)n(CCc5ccc(OC)c(OC)c5)c(=O)[nH]c4c3)CC2)cc1`, the “lipid storage change, negative = inhibition” value is -2.58% (inactive) and the cell number change is -0.645%.

For the molecule `O=C(N/N=C/c1ccc([N+](=O)[O-])s1)c1ccccc1`, the outcome was inactive.

`O=S(=O)(c1ccc(Cl)cc1)c1cnc2ccccc2n1`: the Potency is 29.1 µM (active) and the cell number change is -118%.

With `COc1ccc(C=O)cc1Oc1nc(Cl)ncc1F`, the “lipid storage change, negative = inhibition” value was 21.6% (inactive) and the cell number change came out at 5.61%.

On to `O=C(NCCN1CCOCC1)c1sc2cc(Cl)ccc2c1Cl`, for which the Potency was 4.61 µM (active) and the cell number change is -3.15%.

For `CCN(CC)CCNc1nc2c(c(=O)n(C)c(=O)n2C)n1C/C=C(/C)Cl`, the “lipid storage change, negative = inhibition” value was -2.52% (inactive) and the cell number change was -1.05%.

Turning to `COCCCNC(=O)CC(NS(=O)(=O)c1ccc(C)cc1)c1ccco1` (stereo not drawn), the “lipid storage change, negative = inhibition” value is -3.27% (inactive) and the cell number change is 0.789%.

As to `Oc1[nH]c2ccccc2c1N=Nc1c(F)c(F)c(C(F)(F)F)c(F)c1F`, the “lipid storage change, negative = inhibition” value was -3.87% (inactive) and the cell number change was 14.6%.

Regarding `CN(C)S(=O)(=O)Nc1cccc(Br)c1`, the Potency result was “inactive”; the cell number change is 0.321% and 14.1%.

Regarding `COc1ccc(-c2nc(SC(C)C(=O)Nc3ccc(NC(C)=O)cc3)n[nH]2)cc1` (stereo not drawn), the “lipid storage change, negative = inhibition” value is 26.6% (inactive) and the cell number change was 32.4%.

With `CC(C)C(OC(=O)c1ccco1)C(=O)NC1CCCCC1` (stereo not drawn), the “lipid storage change, negative = inhibition” value is 4.26% (inactive) and the cell number change worked out at 10.7%.

Take `O=c1[nH]c2ccccc2nc1/C=C/c1ccc(F)cc1`: the Potency is 9.2 µM (active) and the cell number change was 28.9%.

As to `Cc1cccc(-c2nnc(SCC(=O)O)n2Cc2ccccc2)c1`, the “lipid storage change, negative = inhibition” value was 6.73% (inactive) and the cell number change worked out at -0.739%.

Regarding `CCOc1ccc(CN(C)C(=O)[C@H](Cc2ccccc2)NC(=O)OCc2ccccc2)cc1OC`, the Potency was 8.2 µM (active) and the cell number change is 6.3%.

In the case of `CC1CCN(CCCNC(=O)C2CCN(S(=O)(=O)N3CCC4(CC3)OCCO4)CC2)CC1`, the “lipid storage change, negative = inhibition” value was -18.8% (inactive) and the cell number change was 1.22%.

As for `COc1ccc(/C=N/OCC(=O)N2CC3(C)CC2CC(C)(C)C3)cc1` (stereo not drawn), the outcome was inactive and the cell number change is 10.1%.

As to `Cc1c(C(=O)NCc2cccnc2)sc2nc(-c3ccccc3)cn12`, the “lipid storage change, negative = inhibition” value was -2.55% (inactive) and the cell number change is -2.88%.

Regarding `COc1ccc(NC(=O)Cn2ccc3c(OC)cccc3c2=O)cc1`, the “lipid storage change, negative = inhibition” value is 0.623% (inactive) and the cell number change is 0.407%.

For `CCCCc1nc(C(N)=O)c2[nH]c(=O)n(-c3ccc(OC)c(OC)c3)c2n1`, the result was inactive.

`Cc1ccc2c(N)c(C(=O)N(c3ccccc3)c3ccccc3)sc2n1`: the “lipid storage change, negative = inhibition” value was 0.972% (inactive) and the cell number change was 1.13%.

With `CC(=O)OCC(OC(C)=O)C(OC(C)=O)C(OC(C)=O)C(=O)Nc1ccccc1` (stereo not drawn), the “lipid storage change, negative = inhibition” value was -3.16% (inactive) and the cell number change turned out to be 13.3%.

In the case of `COc1ccc(CCN(C)CC(O)COC(c2ccc(F)cc2)c2ccc(F)cc2)cc1OC` (stereo not drawn), the “lipid storage change, negative = inhibition” value is 2.95% (inactive) and the cell number change is -8.84%.

`Cc1nc(Cl)sc1C(=O)Nc1ccccc1Cl`: the “lipid storage change, negative = inhibition” value was -5.61% (inactive) and the cell number change was -11.3%.

In the case of `CCCc1c(O)c2ccccc2[nH]c1=O`, the “lipid storage change, negative = inhibition” value is 17.1% (inactive) and the cell number change came to 3.83%.

As to `Cc1cccc(C(=O)NCCC(=O)NCc2ccccc2Cl)c1`, the Potency was 1.84 µM (active) and the cell number change is -17.5%.

With `Cn1nc(C(=O)Nc2nc(-c3ccccn3)cs2)c2ccccc2c1=O`, the result was inactive and the cell number change stood at -20.7%.

In the case of `CCSc1nnc([C@@H]2CCCN2C(=O)OC(C)(C)C)o1`, the Potency is 23.1 µM (active) and the cell number change was 6.53%.

With `CCCCCCC(=O)Nc1nc(C)c(-c2csc(Nc3ccc(Cl)cc3)n2)s1`, the “lipid storage change, negative = inhibition” value is -12% (inactive).

Regarding `O=C(O)c1c2c(nc3ccc(F)cc13)CCC2`, the “lipid storage change, negative = inhibition” value is -2.17% (inactive) and the cell number change turned out to be -14.4%.

As to `O=C(NCCCn1ccnc1)C(=O)NCC1OCCN1S(=O)(=O)c1ccc(Br)cc1` (stereo not drawn), the “lipid storage change, negative = inhibition” value is 5.76% (inactive) and the cell number change is -6.41%.

Turning to `COCCCNC(=O)CCC(=O)NNc1nc2ccccc2c2nc(-c3ccccc3)nn12`, the “lipid storage change, negative = inhibition” value is 4.69% (inactive) and the cell number change was 5.05%.

With `Cn1c(=O)c2sccc2n2c(CCCC(=O)NCc3ccc4c(c3)OCO4)nnc12`, the “lipid storage change, negative = inhibition” value is 3.09% (inactive) and the cell number change was determined as -24.9%.

As to `O=C(CCCCCn1c(=O)[nH]c2ccsc2c1=O)N1CCCCC1`, the “lipid storage change, negative = inhibition” value was -10% (inactive) and the cell number change is -7.73%.

Consider `COC(=O)C(NC(=O)c1ccccc1C)(Nc1ncc(S(=O)(=O)c2ccc([N+](=O)[O-])cc2)s1)C(F)(F)F` (stereo not drawn), for which the “lipid storage change, negative = inhibition” value is -0.188% (inactive) and the cell number change was -2.46%.

Turning to `Cc1cc(C)cc(C(=O)N2CCC3(CC2)NCCc2[nH]cnc23)c1`, the “lipid storage change, negative = inhibition” value was -13.7% (inactive).

On to `CCOC(=O)[C@H]1[C@H]2COc3cc(OC)ccc3[C@@H]2N2C(=O)c3cc(F)c(F)cc3NC(=O)[C@@]12C`, for which the Potency is 6.51 µM (active) and the cell number change was -3.7%.
